Assay results from PubChem BioAssay AID686934 (National Center for Advancing Translational Sciences (NCATS), 2013).
Records with an inconclusive call do not appear. The source made the active and inactive calls. Calls follow the shape of the dose curve; as a rule, active = well fitted curve in the direction sought with a large enough effect; inconclusive = small, poorly fitted or top-dose-only effect, or another doubt; inactive = no such curve, though single readings can be large or run the other way.

test: qHTS screen for small molecules that inhibit ELG1-dependent DNA repair: SAR in Cell-Based Luciferin Counter Assay; conditions: cell-based luciferase counter-screen, luminescence; series mostly up to 45.7 µM
From the text: Cancer cells divide rapidly compared to normal cells in the body. During cell division, cancer cells need to duplicate their genome by DNA replication. The failure of genome duplication leads to cancer cells' death. Therefore, inhibitors of DNA replication could specifically kill cancer cells. Based on this concept, many chemotherapeutic agents were developed and have been used to treat cancer patients. However, there are a limited number of agents available in the clinical setting, and some of those that do exist have low efficacy and severe side effects. Therefore, if we can find the compounds that effectively block DNA replication either by directly damaging DNA or by inhibiting other cellular mechanisms, the options for cancer treatment will be broadened. With this in mind, we developed a quantitative high-throughput ELG1-luciferase reporter gene assay. Small molecules that specifically block ELG1 function in response to DNA damage can be identified by monitoring the suppression of luciferase activity. Since ELG1 defines a pathway for repairing DNA damage, agents blocking ELG1 function can be used to sensitize cancer cells to chemotherapeutic agents whose mechanism of action involves the induction of DNA damage. This assays is a counterscreen, that is more specifically, a cell-based luciferase assay following treatment with putative ELG1 antagonists to eliminate luciferase enhancers/inhibitors NIH Molecular Libraries Probe Production Network [MLPCN] NIH Chemical Genomics Center [NCGC] MLPCN Grant: R03 MH092164 Assay Provider: Kyungjae Myung, NHGRI, NIH
3 uL of substrate reagent will be pipetted into each well in 1536-well white, solid-bottom plates using a FRD dispenser, followed by addition of 23 nL of DMSO or compounds by pintool. After compound addition, 1 µL of luciferase will be added into the wells. The plates will be read in a ViewLux CCD-based plate reader.

| Structure (SMILES) | outcome |
| --- | --- |
| CC(=O)Nc1sc2c(c1-c1nc3ccccc3s1)CCCNC2 | inactive |
| Cc1cc2ncc(-c3ccccc3)nc2cc1C | inactive |
| Cc1nc(Nc2nc3ccccc3o2)nc2c1CCCC2 | inactive |
| CC(C)C(=O)SCCCCCCC(=O)Nc1nc(-c2ccccc2)cs1 | inactive |
| CSc1ncnc2c1ncn2C1OC(CO)C(O)C1O (stereo not drawn) | inactive |
| CN(Cc1ccco1)c1ncnc2ccc(-c3cccc(Cl)c3)cc12 | inactive |
| CNC(=O)c1cc(-c2cccs2)on1 | inactive |
| NC(=O)C1CCN(c2cc(-c3ccc4c(c3)OCCCO4)ncn2)CC1 | inactive |
| COc1cccc2oc(-c3ccccc3)cc(=O)c12 | inactive |
| COc1ccc(-c2coc3cc(O)cc(O)c3c2=O)cc1 | inactive |
| Oc1ccc(/C=C/c2c(F)cccc2F)c2cccnc12 | inactive |
| Cc1noc(C)c1-c1ccc2ncnc(NCc3ccc(F)c(F)c3)c2c1 | inactive |
| O=c1[nH]c(-c2ccc(-c3cccc(Cl)c3)o2)nc2ccccc12 | inactive |
| CC(=O)Oc1ccc(-c2nc(-c3ccccc3)no2)cc1 | inactive |
| Nc1ccc2cccnc2c1 | inactive |
| Cc1csc(CNc2ncnc3ccc(-c4ccoc4)cc23)c1 | inactive |
| COc1ccc(C2CC(c3c(O)cc(C)oc3=O)=NCCS2)c(OC)c1 (stereo not drawn) | inactive |
| N#Cc1ccc(-c2ccc(-c3nc4ccccc4c(=O)[nH]3)o2)cc1 | inactive |
